The text below walks through data of PubChem BioAssay AID1006 (Sanford-Burnham Center for Chemical Genomics, 2008).

As a reminder, the inhibition is the relative decrease from the control value, in per cent.

Each structure is given as a SMILES string. About 3,000 (1.5%) of roughly 200,000 compounds were called active.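 Rule for the calls: active = inhibition above about 50% when tested at 10 µM (limit read from the data); inactive = the rest.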 The list comes from a sample in which actives are over-represented; it also holds similar structures and randomly drawn compounds.

The target of the experiment is Luciferin 4-monooxygenase (Photinus pyralis) (UniProt P08659). Briefly: firefly luciferase enzyme inhibitors, primary screen, artefact control for luciferase-based inhibitor screens, biochemical, luminescence, ATPLite (AID 1006). The following applies: 10 min, at 10 µM, active compounds read high.
Sequence of Luciferin 4-monooxygenase (Photinus pyralis) (P08659 whole entry, looked up): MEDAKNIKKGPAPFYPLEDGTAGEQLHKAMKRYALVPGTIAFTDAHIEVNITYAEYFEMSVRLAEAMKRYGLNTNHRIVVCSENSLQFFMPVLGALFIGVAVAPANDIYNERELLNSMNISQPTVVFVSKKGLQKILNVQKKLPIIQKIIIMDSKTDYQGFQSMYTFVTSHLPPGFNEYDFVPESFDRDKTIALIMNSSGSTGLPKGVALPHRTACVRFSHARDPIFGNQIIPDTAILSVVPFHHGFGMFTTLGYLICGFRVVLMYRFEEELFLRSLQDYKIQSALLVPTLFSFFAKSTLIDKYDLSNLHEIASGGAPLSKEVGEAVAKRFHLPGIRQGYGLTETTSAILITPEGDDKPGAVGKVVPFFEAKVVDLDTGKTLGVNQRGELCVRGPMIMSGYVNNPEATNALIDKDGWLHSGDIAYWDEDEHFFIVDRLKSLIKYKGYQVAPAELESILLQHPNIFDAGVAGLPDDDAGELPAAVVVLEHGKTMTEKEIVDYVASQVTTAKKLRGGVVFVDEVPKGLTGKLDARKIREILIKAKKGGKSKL
As for `Cc1ccc(/C=C/C(=O)Nc2cc(S(=O)(=O)N3CCCCCC3)ccc2OCC(F)(F)F)o1`, the inhibition was -5.3% (inactive). With `Cc1ccc(-c2cc(N)on2)cc1`, the inhibition was 17.5% (inactive). As for `CCC(=O)NC(=Nc1nc2ccccc2s1)NC(=O)CC`, the figure is 11.6% (inactive). In the case of `O=C(CCN1CCN(C/C=C/c2ccccc2)CC1)Nc1cccc(F)c1`, the inhibition was -5.5% (inactive). For `COc1ccc(C(=O)Nc2ccccc2C(=O)N/N=C/c2ccccc2OC)cc1` the value was 97.8% (active); for `CC(=O)c1ccc(N2CCN(S(=O)(=O)c3c(C)[nH]c(=O)[nH]c3=O)CC2)cc1`, -3% (inactive). As for `COc1ccccc1-n1ccnc1SCC(=O)NC(C)(C)C`, the inhibition was -7.3% (inactive). As for `CCOc1ccc(-c2n[nH]c(C)c2-c2ccccn2)c(O)c1`, the figure is -3.7% (inactive). Turning to `CC(C)CC(=O)N/C(N)=N/c1nc2ccccc2s1`, the inhibition is 63.5% (active). As for `Cc1ccc2cc(CN(c3ccc(C)c(C)c3)S(C)(=O)=O)c(=O)[nH]c2c1`, the figure is -3.5% (inactive). Consider `O=C(/C=C/c1ccc2c(c1)OCO2)NCc1cn2cc(Cl)ccc2n1`, for which the inhibition was 5.7% (inactive). For `CC(C)(C)C1CCC(C(=O)Nc2cccnc2)CC1` (configuration not stated) the value was -3.4% (inactive). As for `O=c1c2c(nc3nc[nH]n13)CCC2`, the figure is -4.1% (inactive); as for `COc1ccc(NC(=O)Nc2cccc3cccnc23)cc1`, 65.4% (active); as for `Cc1ccc(S(=O)(=O)N(NC2=NS(=O)(=O)c3ccccc32)C(=O)c2ccccc2)cc1`, 0.4% (inactive).

For `Cc1ccc(S(=O)(=O)N(CC(=O)Nc2cccc([N+](=O)[O-])c2)Cc2ccc(Cl)cc2)cc1`, the inhibition was -6.1% (inactive). As for `O=C(Cc1cccc2ccccc12)Nc1ccc2oc(-c3ccccc3)nc2c1`, the figure is 2.6% (inactive). Take `Cc1ccc(C(=O)Oc2coc(CSc3nnc(NC(=O)c4cccs4)s3)cc2=O)cc1C`: the inhibition was -0.1% (inactive). With `COc1cccc(C(=O)Nc2ccc(NC(=O)c3ccco3)cn2)c1`, the inhibition is 6.5% (inactive). On to `FC(F)(F)c1nc2ccccc2nc1N/N=C/c1ccc(Cl)cc1`, for which the inhibition is 8.5% (inactive).

For the molecule `O=C(Oc1ccc([N+](=O)[O-])cc1)c1ccc(Cl)c(S(=O)(=O)N2CCCCC2)c1`, the inhibition was -5.6% (inactive). As for `COc1cc(SC)ccc1C(=O)Nc1nc(C)cs1`, the figure is 97.7% (active); as for `CCOc1cccc(-n2nnnc2-c2ccc(OC)cc2)c1`, -0.7% (inactive); as for `Cc1ccc(CNC(=O)CC2Sc3ccccc3NC2=O)cc1` (configuration not stated), -6.5% (inactive). As for `Cc1cccc(NC(=S)N2CCC(O)CC2)c1C`, the figure is -0.2% (inactive). For `Cc1ccc(N(C(=O)c2sc(C)nc2C)C(C(=O)NC(C)(C)C)c2ccncc2)cc1` (configuration not stated), the inhibition is -4.2% (inactive). `O=C(c1cn(-c2ccccc2)nc1-c1cc2ccccc2oc1=O)N1CCOCC1`: the inhibition was -8.2% (inactive). As for `O=C(Nn1cnnc1)c1ccc([N+](=O)[O-])cc1`, the figure is -5.5% (inactive); as for `O=C(Nc1cccc(S(=O)(=O)Nc2ccc(Cl)cc2)c1)c1ccc2c(c1)OCCO2`, -5.3% (inactive); as for `CCOC(=O)CN1CCC(c2ccccc2)CC1`, -0.7% (inactive). Consider `O=C(CCCN1C(=O)/C(=C/c2ccccc2)SC1=S)Nc1ccc(O)cc1`, for which the inhibition was 57.6% (active). For the molecule `O=C(CSC(=S)N1CCOCC1)c1ccccc1`, the inhibition is 72.6% (active). On to `CC(=O)c1sc(NC(=O)c2ccc(C)cc2)nc1C`, for which the inhibition is 68.8% (active). For `COc1ccc(C(=O)NNC(=O)c2cc(C)[nH]n2)cc1` the value was -3.5% (inactive). For `Cc1ccnc(Nc2nc3ccccc3s2)n1` the value was 34.9% (inactive). As for `Cc1ccc(C2=C/C(=C\c3cccnc3)C(=O)O2)cc1`, the figure is 52.2% (active); as for `CCCCc1cc(=O)oc2cc(C)cc(OCc3nn[nH]n3)c12`, -6.7% (inactive); as for `COc1ccc(OC)c(/C=C/C(=O)OCC(=O)Nc2ccc3c(c2)OCCO3)c1`, 0.6% (inactive). With `Cc1ccc(C)c(NC(=S)NCC(c2cccnc2)N2CCOCC2)c1` (configuration not stated), the inhibition was -5.6% (inactive).

Consider `COc1ccc(C(=O)Nc2ccc(S(=O)(=O)NC(C)C)cc2)cc1`, for which the inhibition is -3.1% (inactive). With `CCCCN(C)CCNC(=O)CSCc1ccc(C)cc1`, the inhibition was -9.7% (inactive). For `O=C(N/N=C/c1c(Cl)[nH]c2ccccc12)c1sc2ccccc2c1Cl`, the inhibition was 5% (inactive). As for `COc1ccc(-c2noc(-c3ccc(C)cc3)n2)cc1`, the inhibition was 44.5% (inactive). For `Cc1cccc(C2=N/C(=C/c3cccs3)C(=O)O2)c1` the value was 88.5% (active); for `COc1ccccc1-c1noc(CSc2nc(C)cc(=O)[nH]2)n1`, -0.3% (inactive); for `Cc1nn(Cc2ccc(Cl)cc2)c(Cl)c1/C=N/NC(=O)c1cccnc1`, -5.5% (inactive).

Regarding `COc1cccc(C(=O)NNC(=O)c2ccccc2Br)c1`, the inhibition was 2.9% (inactive). As for `Cc1cccc(-n2c(C)cc(/C=N\NC(=O)c3cccs3)c2C)c1`, the figure is 50.3% (active); as for `CC1=C[C@H]2Cc3cc(C)cc(C)c3S(=O)(=O)[C@@H]2C=C1`, -5.9% (inactive); as for `COc1ccc(C2COC(=O)C2=N)c(NC(=O)c2ccccc2)c1` (configuration not stated), -6.7% (inactive).

On to `COc1cc(/C=N/NC(=O)CCc2n[nH]c(=O)[nH]c2=O)ccc1O`, for which the inhibition is -6.6% (inactive). For `Cc1ccc(C)c(CSc2nc(-c3ccco3)nc3c2c(=O)n(C)c(=O)n3C)c1` the value was 0.1% (inactive). For `O=C(Nc1ccc(NC(=O)c2cccs2)cn1)c1ccco1` the value was 83.2% (active). Regarding `COC(=O)c1ccc(-c2noc(CN(Cc3ccccn3)CC3CCCO3)n2)cc1` (configuration not stated), the inhibition is 4.4% (inactive). For `COc1ccc(C2=NOC(COC(=O)c3ccc4ccccc4n3)C2)cc1` (configuration not stated) the value was 3.5% (inactive); for `Cc1ccc2nc(-c3ccccc3)cc(C(=O)O)c2c1`, 15.5% (inactive). For `Cc1noc(NS(=O)(=O)c2ccc(N/C=C/C(=O)c3ccccc3)cc2)c1C` the value was -2.7% (inactive); for `COCCn1c(Cc2cccn2C)nnc1SCC(=O)Nc1nccs1`, -5.3% (inactive). For `FC(F)(F)c1cnc(Oc2ccccc2-c2nnc(-c3ccc(Cl)cc3)o2)c(Cl)c1` the value was -1.6% (inactive); for `CCOc1ccc(S(=O)(=O)N/N=C(\C)c2ccc(Cl)c(Cl)c2Cl)cc1`, 1.5% (inactive).

Consider `COc1ccc(-c2cn3cccnc3n2)cc1`, for which the inhibition was 59.3% (active). As for `O=C(O)CC/C(=N\NC(=O)c1ccc(F)cc1)c1ccc(Br)cc1`, the figure is -2.4% (inactive); as for `CCCCSc1nnc(-c2ccc(C)cc2)o1`, 50.5% (active); as for `CCCCOc1ccc(N(CC(=O)NC(C)C)C(=O)CCC(=O)Nc2ccccn2)cc1`, -9.9% (inactive). For `O=C(Nc1nc2ccccc2s1)c1ccc2c(c1)OCO2` the value was 83.9% (active); for `Cc1cccc(-n2c(C)cc(/C=N/NC(N)=S)c2C)c1`, 0.5% (inactive); for `Cc1cc(C)nc(SCC(=O)N(C)C)n1`, -4.6% (inactive). As for `Cc1ccccc1N1C(=O)C(Oc2ccc(Cl)cc2)C1CNCC1CCCO1` (configuration not stated), the figure is -3.1% (inactive).

With `O=C(N/N=C/c1coc2ccccc2c1=O)c1cc2ccccc2o1`, the inhibition was -6.6% (inactive). In the case of `Cc1cc(C(=O)Cn2cnc3cc([N+](=O)[O-])ccc3c2=O)c(C)n1CC1CCCO1` (configuration not stated), the inhibition is 1.6% (inactive). As to `COc1ccc(/C=C/C(=O)Nc2ccc3c(c2)OCCO3)cc1OC`, the inhibition is 10.1% (inactive).

Take `Cc1cccc(NC(=O)NC(=S)NC(=O)c2ccccc2)c1`: the inhibition is 12.7% (inactive). As for `COc1ccc(-n2c(=S)[nH]c3sc4c(c3c2=O)CCc2ccccc2-4)cc1`, the inhibition was 4.5% (inactive). As for `Brc1ccc(-c2csc(N/N=C/c3ccc4c(c3)OCO4)n2)cc1`, the figure is -0.1% (inactive). For `C/C(=N\Nc1nc(Nc2ccccc2)nc(N2CCOCC2)n1)c1cccs1` the value was 5.5% (inactive).

For `O=C(NCCOc1ccccc1)c1ccccc1`, the inhibition is 14.7% (inactive).

Take `COc1ccc(-n2ncc3c(N4CCc5ccccc54)ncnc32)cc1`: the inhibition was 41.9% (inactive). For `C=CCn1c(C)cc(C2=NNC(=NCC)SC2)c1C` the value was 96.5% (active). As for `c1ccc2[nH]c(-c3nc4ccccc4[nH]3)nc2c1`, the figure is 58.7% (active). As for `COC(=O)c1ccc(/C=N/OCC(=O)Nc2cc(F)ccc2F)cc1`, the figure is 0% (inactive). In the case of `COc1cccc(-c2cc(C(=O)N/N=C/c3ccc(OC)c(COC(C)=O)c3)c3ccccc3n2)c1`, the inhibition was -1.7% (inactive). In the case of `O=C(/C=C/c1ccc(N2CCOCC2)cc1)c1ccccc1`, the inhibition was 60.8% (active). As for `CCn1cc(C(=O)Nc2cc(C)ccc2C)c(=O)c2ccc(C)nc21`, the figure is -5.1% (inactive). For `Cc1ccc(N2CCN(C3=NC(=O)/C(=C\c4cccs4)S3)CC2)cc1` the value was -3.4% (inactive). For `COc1ccc(C(=O)NCC(=O)N/N=C/c2ccc([N+](=O)[O-])s2)cc1OC` the value was 2.8% (inactive).

Turning to `O=C(Cc1ccc(F)cc1)N1CCN=C1SCc1cccc([N+](=O)[O-])c1`, the inhibition was -8.2% (inactive). For `CSc1ccccc1-c1nnc(-c2ccc(Cl)cc2)o1` the value was 53.8% (active).

With `CC(=O)c1sc(N/N=C\c2ccc(C)cc2)nc1C`, the inhibition was -5.2% (inactive). As for `CC(NC(=S)NC1CCCCC1)C(c1ccccc1)N1CCOCC1` (configuration not stated), the figure is -6% (inactive); as for `COc1cc(NC(=O)COc2ccccc2Cl)ccc1NC(=O)C(C)C`, -2.5% (inactive); as for `CSCc1ccc(C(=O)Nc2cc(C)cc(C)c2)cc1`, 77.9% (active). As for `CSc1ccccc1NC(=O)CN(C)CC(=O)Nc1ccc(Cl)cc1[N+](=O)[O-]`, the figure is 1.5% (inactive). For `Cc1ccc(NC(=O)CNCc2ccccn2)cc1S(=O)(=O)N(C)C` the value was -1.9% (inactive). Regarding `COC(=O)c1cccnc1NC(=S)NC(C)C`, the inhibition was 9.9% (inactive). As for `Cc1ccc(-n2c(C)cc(/C=C(\C#N)C(=O)NCC3CCCO3)c2C)cc1` (configuration not stated), the figure is 72.2% (active); as for `COc1ccc(-n2nnnc2SCC(=O)Nc2ccccc2)cc1`, -8% (inactive). For `O=c1c2ccccc2nc2n1C1(CCCCC1)Cc1ccccc1-2` the value was -6.3% (inactive); for `O=c1c2c(nc3n1CCCCC3)sc1c(O)cccc12`, 60.4% (active). As for `O=[N+]([O-])c1ccc2c(c1)C(N1CCOCC1)/C(=C/C1(O)CCCCC1)O2` (configuration not stated), the figure is 0.2% (inactive).

For the molecule `O=C(Nc1nnc(C2CC2)s1)c1ccccn1`, the inhibition is 63.4% (active). For `Cc1cc(C(=O)CCl)c(C)n1CC1COc2ccccc2O1` (configuration not stated) the value was -0.3% (inactive); for `CCc1cc2c(=O)c(-c3ccc(F)cc3)c(C(F)(F)F)oc2cc1OCC(=O)O`, -5.2% (inactive).
